Assay [1] in a line: APR_HepG2_P-H2AX_72hr: Apredica 72-hour HepG2 Assay for H2AX Phosphorylation (AID 2282916).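 Further: phospho-histone H2A.x immunostain intensity per cell marking DNA damage.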 The following applies: imaging, actives raise or lower the signal. The method, boiled down: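 Readout: phospho-H2A.x immunofluorescence (FITC secondary) plus Hoechst nuclear stain, high-content imaging at 20x, six fields/well. HepG2, 72 hr compound exposure, 0.39–200 uM, final DMSO 0.5% v/v. Gain or loss fitted relative to DMSO baseline.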

Assay [2] in a line: APR_HepG2_MitoMembPot_72hr: Apredica 72-hour HepG2 Assay for Mitochondrial Membrane Potential (AID 2282917). The following applies: imaging, actives raise or lower the signal. The method, boiled down: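 HepG2 cells dosed 72 hr with compound at 0.39–200 uM in duplicate, 0.5% v/v DMSO final. Mitochondria stained with 250 nM MitoTracker Red CMXRos for 30 min before formaldehyde fixation, imaged by high-content fluorescence; bidirectional fit versus DMSO.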

Assay [3] is described as follows: APR_HepG2_MitoticArrest_72hr: Apredica 72-hour HepG2 Assay for Mitotic Arrest (AID 2282918). The following applies: high-content imaging, actives raise or lower the signal. Summed up:
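HepG2, 72 hr exposure, 0.39–200 uM in duplicate, 0.5% v/v DMSO final. Formaldehyde-fixed, Triton-permeabilized, anti-phospho-histone H3/FITC plus Hoechst. ArrayScan imaging at 20x; curves fit bidirectionally against DMSO baseline.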

Assay [4] is described as follows: APR_HepG2_MicrotubuleCSK_72hr: Apredica 72-hour HepG2 Assay for Microtubule CSK Stabilty (AID 2282919). The following applies: HepG2 microtubule cytoskeleton, high-content imaging, actives raise or lower the signal. The method, boiled down: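 HepG2, 72 hr cmpd exposure, 0.39–200 uM (10 pts, duplicate), 0.5% DMSO. 3.7% formaldehyde fix, 0.5% Triton perm, anti-alpha-tubulin/Cy5 plus Hoechst. HCS fluorescence intensity; bidirectional fit vs DMSO baseline; taxol as positive control.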

The nature of assay [5]: APR_HepG2_P-H2AX_24hr: Apredica 24-hour HepG2 Assay for H2AX Phosphorylation (AID 2282920). The following applies: high-content imaging, actives raise or lower the signal. The method, boiled down:
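HCS fluorescence imaging of phospho-H2A.x immunostain (with Hoechst 33342 nuclear counterstain) in HepG2 after 24 hr compound exposure; 10 concentrations, 0.39–200 uM, duplicate wells, 0.5% v/v DMSO. Gain or loss of signal fitted relative to DMSO baseline.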

The nature of assay [6]: APR_HepG2_StressKinase_72hr: Apredica 72-hour HepG2 Assay for Stress Kinase (AID 2282921). The following applies: HepG2 stress kinase (phospho-c-Jun) imaging, actives raise or lower the signal. The method, boiled down: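 Phospho-c-Jun immunofluorescence measured by high-content imaging at 20x, six fields per well; bidirectional curve fitting against DMSO as baseline. Dosing: 0.39–200 uM, 72 h, 0.5% DMSO final.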

Assay [7] in a line: APR_HepG2_StressKinase_24hr: Apredica 24-hour HepG2 Assay for Stress Kinase (AID 2282922). The following applies: HepG2 stress kinase (phospho-c-Jun) imaging, actives raise or lower the signal. Summed up:
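Read-out: phospho-c-Jun immunofluorescence (Cy3 secondary) quantified by high-content imaging at 20x, nuclei defined by Hoechst 33342. Human HepG2 liver cells dosed 24 hr, 0.39–200 uM, DMSO 0.5% v/v; gain or loss of signal fitted relative to DMSO.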

The nature of assay [8]: APR_HepG2_p53Act_72hr: Apredica 72-hour HepG2 Assay for p53 Activation (AID 2282923).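 Further: average cellular p53 protein immunofluorescence intensity in HepG2 cells.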 The following applies: high-content imaging, actives raise or lower the signal. The method, boiled down: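 Readout: p53 immunofluorescence quantified by automated high-content imaging at 20x, six fields per well, nuclei located via Hoechst. Dosing ran 72 hr over ten concentrations from 0.39 to 200 uM; bidirectional curve fitting against DMSO baseline.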

Assay [9] can be described thus: APR_HepG2_MitoMass_72hr: Apredica 72-hour HepG2 Assay for Mitochondrial Mass (AID 2282924).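 Further: MitoTracker Red CMXRos stain intensity per cell imaged as mitochondrial mass.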 The following applies: high-content imaging, actives raise or lower the signal. Summed up: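 Read-out: MitoTracker Red fluorescence intensity from automated imaging (20x, six fields per well) in human HepG2 liver cells. Dosing ran 72 hr, 0.39–200 uM, 0.5% DMSO; bidirectional curve fitting versus DMSO baseline.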

A short description of assay [10]: APR_HepG2_NuclearSize_72hr: Apredica 72-hour HepG2 Assay for Nuclear Size (AID 2282925). The following applies: high-content imaging, actives raise or lower the signal. Summed up: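 Read-out: nuclear diameter from Hoechst 33342 images (ArrayScan, 20x, six fields/well), via cell-cycle image analysis. HepG2 were dosed 0.39–200 uM for 72 hr in 0.5% DMSO. Bidirectional fit relative to DMSO.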

Assay [11] is described as follows: ATG_CRE_CIS: Attagene CIS-FACTORIAL HepG2 Assay for human cAMP Responsive Element (CRE) binding protein 3 (AID 2282926). The following applies: HepG2 CRE cis-reporter, Attagene multiplexed mRNA; actives raise or lower the signal. The method, boiled down:
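Readout: fluorescently labelled reporter transcripts resolved by capillary electrophoresis after RT-PCR, taken 24 h post-dosing in transfected HepG2. Endogenous transcription factor activity drives each cis-element reporter; gain or loss of signal fitted relative to DMSO control.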

Assay [12] deals with CCAAT/enhancer-binding protein beta (Homo sapiens) (UniProt P17676). Kind of assay: ATG_C_EBP_CIS: Attagene CIS-FACTORIAL HepG2 Assay for human CCAAT/Enhancer Binding Protein (C/EBP) beta (AID 2282927). The following applies: HepG2 Attagene cis-factorial transcription factor reporter; actives raise or lower the signal. The method, boiled down:
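HepG2, transient MRTU transfection, 24 h treatment. RT-PCR plus CE fluorescence; DMSO negative control, bidirectional fit.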

Assay [13] in a line: ATG_CMV_CIS: Attagene CIS-FACTORIAL HepG2 Assay for human CMV (Internal Marker) (AID 2282928).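 Further: endpoint acts as a background internal control marker rather than a target.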 The following applies: HepG2 CMV promoter reporter, transcription factor profiling; actives raise or lower the signal. The method, boiled down:
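Readout: fluorescent reporter cDNA fragments separated by capillary electrophoresis after RT-PCR and HpaI cut. Cells: HepG2 carrying transfected cis-promoter reporter constructs, dosed 24 h. Endpoint serves as background internal-marker control, fit bidirectionally versus DMSO.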

For assay [14], the target named is Aryl hydrocarbon receptor (Homo sapiens) (UniProt P35869). Description: ATG_Ahr_CIS: Attagene CIS-FACTORIAL HepG2 Assay for human Aryl Hydrocarbon Receptor (Ahr) (AID 2282930). The following applies: HepG2 AhR cis-factorial reporter transcription; actives raise or lower the signal. The method, boiled down: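 Endogenous factor activity is tracked through cis-promoter reporter units transfected into HepG2 cells. Transcript levels at 24 h are read by fluorescent RT-PCR and capillary electrophoresis, with activity in either direction scored relative to DMSO.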

Assay [15] can be described thus: ATG_AP_2_CIS: Attagene CIS-FACTORIAL HepG2 Assay for human Activator Protein 2 (AP-2) (AID 2282932). The following applies: HepG2 AP-2 cis-reporter, Attagene transcription factor profiling; actives raise or lower the signal. The method, boiled down: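 Read-out: fluorescent reporter mRNA via RT-PCR and capillary electrophoresis, 24 h post-dose in transiently transfected HepG2. Endogenous factors drive cis-promoter reporters; gain or loss of signal fitted bidirectionally against DMSO.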

Assay [16] in a line: ATG_BRE_CIS: Attagene CIS-FACTORIAL HepG2 Assay for human Bone Morphogenetic Protein (BMP) Response Element (BRE) (AID 2282933). The following applies: HepG2 BMP response element reporter, Attagene transcription factor profiling; actives raise or lower the signal. Summed up: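 After a 24 h chemical treatment, transiently transfected HepG2 cells were lysed for RNA; reporter transcripts were quantified by fluorescent RT-PCR and capillary electrophoresis, normalised to DMSO.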

In assay [17] the target is Retinoic acid receptor alpha (Homo sapiens) (UniProt P10276). Description: ATG_DR5_RAR_CIS: Attagene CIS-FACTORIAL HepG2 Assay for human Retinoic Acid Receptor Alpha (RARE), DR5 submotif (AID 2282934).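 On AC50: reporter responds to endogenous RAR alpha beta and gamma in HepG2 not RARA alone.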 The following applies: HepG2 Attagene cis-factorial RARE DR5 reporter, mRNA; actives raise or lower the signal. The method, boiled down:
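After 24 h of chemical exposure, transiently transfected HepG2 cells were lysed for total RNA; the DR5-regulated reporter transcript was quantified via RT-PCR and capillary electrophoresis, with activity fitted bidirectionally against DMSO.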

For assay [18], the target named is Transcription factor E2F1 (Homo sapiens) (UniProt Q01094). Kind of assay: ATG_E2F_CIS: Attagene CIS-FACTORIAL HepG2 Assay for human E2F Transcription Factor 1 (AID 2282935). The following applies: HepG2 Attagene cis-reporter, E2F reporter RNA transcripts; actives raise or lower the signal. Summed up:
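Transient MRTU transfection of HepG2; 24 h compound exposure; RNA → oligo(dT) RT → PCR → FAM label → HpaI cut → CE fluorescence. Gain/loss of signal fit against DMSO.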

The nature of assay [19]: ATG_AP_1_CIS: Attagene CIS-FACTORIAL HepG2 Assay for human Activator Protein 1 (AP-1) (AID 2282931). The following applies: HepG2 Attagene cis-factorial AP-1 reporter mRNA; actives raise or lower the signal. The method, boiled down:
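HepG2 cells transiently transfected with cis-element-driven reporter transcription units, dosed for 24 hours. Reporter mRNA measured by RT-PCR, 6-FAM labelling, HpaI digestion and capillary electrophoresis. Bidirectional fitting against DMSO baseline.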

For 4 compounds, outcome and AC50 results are on record in PubChem BioAssay (EPA / NIEHS).

The structures appear in SMILES notation. Activity calls are given as the source filed them. How the source made its calls: active means hit-call score of the fitted dose curve at least 0.9, where 1 is the maximum; inactive means score below 0.9.

Retinoic acid receptor alpha (Homo sapiens), sequence (P10276 whole entry, looked up): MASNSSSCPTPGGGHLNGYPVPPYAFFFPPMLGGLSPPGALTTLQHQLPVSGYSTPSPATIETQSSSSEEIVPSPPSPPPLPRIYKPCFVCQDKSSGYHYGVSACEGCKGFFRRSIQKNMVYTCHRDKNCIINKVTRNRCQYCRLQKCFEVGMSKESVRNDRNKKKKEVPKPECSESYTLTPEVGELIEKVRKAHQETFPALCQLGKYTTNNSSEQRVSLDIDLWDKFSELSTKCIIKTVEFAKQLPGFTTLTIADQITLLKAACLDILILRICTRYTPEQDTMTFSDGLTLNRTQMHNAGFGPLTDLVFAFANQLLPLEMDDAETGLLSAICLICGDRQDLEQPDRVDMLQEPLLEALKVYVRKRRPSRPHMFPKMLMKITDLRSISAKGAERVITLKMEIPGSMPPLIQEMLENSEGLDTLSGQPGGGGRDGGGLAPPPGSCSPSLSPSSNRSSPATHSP
Aryl hydrocarbon receptor (Homo sapiens), sequence (P35869 whole entry, looked up): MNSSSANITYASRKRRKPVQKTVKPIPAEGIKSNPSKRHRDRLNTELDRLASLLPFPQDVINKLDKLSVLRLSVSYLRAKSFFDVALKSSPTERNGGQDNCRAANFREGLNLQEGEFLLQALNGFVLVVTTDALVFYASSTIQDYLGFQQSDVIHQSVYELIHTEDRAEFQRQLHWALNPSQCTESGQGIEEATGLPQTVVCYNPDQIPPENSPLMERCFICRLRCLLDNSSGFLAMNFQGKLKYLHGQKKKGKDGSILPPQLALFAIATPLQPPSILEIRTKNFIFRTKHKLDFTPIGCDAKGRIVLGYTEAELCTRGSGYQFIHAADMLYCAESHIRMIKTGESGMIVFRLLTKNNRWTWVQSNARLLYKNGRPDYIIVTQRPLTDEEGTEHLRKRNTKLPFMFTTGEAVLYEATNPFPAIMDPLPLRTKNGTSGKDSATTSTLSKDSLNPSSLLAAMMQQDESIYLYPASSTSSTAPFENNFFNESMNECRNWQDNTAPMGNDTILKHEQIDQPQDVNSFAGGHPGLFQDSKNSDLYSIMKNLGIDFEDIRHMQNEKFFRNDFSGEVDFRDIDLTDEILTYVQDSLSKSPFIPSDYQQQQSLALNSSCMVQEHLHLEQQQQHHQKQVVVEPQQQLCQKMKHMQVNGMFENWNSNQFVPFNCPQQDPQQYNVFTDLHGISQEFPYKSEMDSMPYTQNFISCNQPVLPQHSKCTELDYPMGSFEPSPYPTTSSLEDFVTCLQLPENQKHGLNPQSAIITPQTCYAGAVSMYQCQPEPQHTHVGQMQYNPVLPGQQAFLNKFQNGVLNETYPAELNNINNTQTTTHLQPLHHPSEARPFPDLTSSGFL
CCAAT/enhancer-binding protein beta (Homo sapiens), sequence (P17676 whole entry, looked up): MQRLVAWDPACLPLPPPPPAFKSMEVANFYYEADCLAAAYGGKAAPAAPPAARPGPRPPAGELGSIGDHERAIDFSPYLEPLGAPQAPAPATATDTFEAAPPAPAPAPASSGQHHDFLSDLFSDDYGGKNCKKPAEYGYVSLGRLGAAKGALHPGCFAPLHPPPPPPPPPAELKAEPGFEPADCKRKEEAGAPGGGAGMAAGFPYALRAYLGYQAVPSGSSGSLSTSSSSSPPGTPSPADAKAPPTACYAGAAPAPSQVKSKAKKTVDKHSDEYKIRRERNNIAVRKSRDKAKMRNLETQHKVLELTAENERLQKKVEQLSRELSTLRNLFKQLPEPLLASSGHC
Transcription factor E2F1 (Homo sapiens), sequence (Q01094 whole entry, looked up): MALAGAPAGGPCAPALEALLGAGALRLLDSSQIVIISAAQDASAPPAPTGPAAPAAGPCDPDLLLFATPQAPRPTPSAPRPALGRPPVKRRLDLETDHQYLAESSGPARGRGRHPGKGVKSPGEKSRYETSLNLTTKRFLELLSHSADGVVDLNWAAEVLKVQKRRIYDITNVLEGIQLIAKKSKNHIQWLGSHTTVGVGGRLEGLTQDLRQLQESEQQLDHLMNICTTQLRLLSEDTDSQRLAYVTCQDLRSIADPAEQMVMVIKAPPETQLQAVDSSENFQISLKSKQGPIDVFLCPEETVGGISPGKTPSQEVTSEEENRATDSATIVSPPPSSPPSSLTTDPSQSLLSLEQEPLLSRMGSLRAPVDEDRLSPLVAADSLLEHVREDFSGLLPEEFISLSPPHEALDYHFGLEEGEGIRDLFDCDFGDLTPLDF

As to `CN1COCN(Cc2cnc(Cl)s2)C1=N[N+](=O)[O-]`, the call in assay [1], in assay [2], in assay [3], in assay [4], in [5] and in assay [6] was inactive. In addition, the compound was classed as inactive in assay [7], in [8], in assay [9], in [10], in [11] and in [12]. Also, the result in assay [13], in assay [14], in assay [15], in assay [16], in assay [17] and in [18] was inactive.

Broadly, the AC50 is the midpoint of the concentration-response curve, whichever way the signal moves. `CC(C)=CC1C(C(=O)OCN2C(=O)C3=C(CCCC3)C2=O)C1(C)C` (stereo not given): the compound was called inactive in assay [1], in assay [2], in assay [3], in [4], in assay [6] and in assay [7]. Moreover, the compound was called inactive in assay [8], in assay [9], in assay [10], in assay [13], in [14] and in [15]. Also, the call in [18] was inactive. For the same compound, the concentration at half-maximal activity (AC50) in [5] is 99300 nM (active); in [11], 38400 nM (active); in assay [12] it was 10900 nM (active); in [16], 50000 nM (active).

For `C=C(C)[C@H]1Cc2c(ccc3c2O[C@@H]2COc4cc(OC)c(OC)cc4[C@@H]2C3=O)O1`, the AC50 is 1620 nM (active) in assay [1]; 15700 nM (active) in [2]; 1150 nM (active) in assay [3]; 12200 nM (active) in assay [5]; 4050 nM (active) in assay [6]; 33.7 nM (active) in assay [11]. Also, the concentration at half-maximal activity (AC50) in assay [12] is 24.9 nM (active); in assay [13], 3.3 nM (active); in assay [19] it was 4.4 nM (active); in assay [16] it was 10.4 nM (active); in assay [17], 22.9 nM (active). The result in [4], in assay [7], in assay [9], in assay [10], in assay [14] and in assay [15] was inactive. Further, the compound was classed as inactive in assay [18].

`CSc1nnc(C(C)(C)C)c(=O)n1N`: the compound was classed as inactive in [1], in assay [2], in assay [3], in assay [4], in assay [5] and in assay [6]. The call in [7], in assay [8], in [9], in assay [10], in [11] and in [12] was inactive. For the same compound, the outcome in [13], in [15], in assay [16], in [17] and in assay [18] was inactive.
